Out of some 5,500 compounds screened, about 2,000 (36%) were called active. Not shown: some 18% with an inconclusive outcome. Rule as the data show it: active = normalized growth mostly below about 0.91 (no sharp cut-off); inconclusive = no clear call, values can overlap the other calls; inactive = mostly above about 0.92. Some of the results follow.
Test: chemical genetic growth profiling, strain panel (AID 1159580);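 also: tested at 20 µM; growth read once vehicle control cultures reached saturation at 30 °C; 1 = growth at the plate median or of vehicle wells; lower values mean less growth of the strain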
Conditions: growth OD

Measured: normalized growth

CON
inactive: S. cerevisiae deletion strains, locus YJR075W, strain HOC1, hits give low values 1.02 | S. cerevisiae deletion strains, locus YKL009W, strain mrt4, hits give low values 0.978 | S. cerevisiae deletion strains, locus YKL068W, hits give low values 0.992 | S. cerevisiae deletion strains, locus YKL085W, strain MDH1 (second series), hits give low values 1.04 | S. cerevisiae deletion strains, locus YKL085W, strain MDH1, hits give low values 1.04 | S. cerevisiae deletion strains, locus YKL160W, strain elf1, hits give low values 1.06 | S. cerevisiae deletion strains, locus YKL190W, strain CNB1, hits give low values 1 | S. cerevisiae deletion strains, locus YKR001C, strain vps1, hits give low values 0.989 | S. cerevisiae deletion strains, locus YKR026C, strain gcn3, hits give low values 0.993 | S. cerevisiae deletion strains, locus YKR091W, strain srl3, hits give low values 0.998 | S. cerevisiae deletion strains, locus YLL001W, strain dnm1, hits give low values 1 | S. cerevisiae deletion strains, locus YLL026W, hits give low values 1.01 | S. cerevisiae deletion strains, locus YLL041C, strain sdh2, hits give low values 0.988 | S. cerevisiae deletion strains, locus YLR027C, strain aat2, hits give low values 1.01 | S. cerevisiae deletion strains, locus YLR039C, strain RIC1, hits give low values 1.01 | S. cerevisiae deletion strains, locus YLR058C, strain SHM2, hits give low values 1.01 | S. cerevisiae deletion strains, locus YLR102C, strain apc9, hits give low values 0.989 | S. cerevisiae deletion strains, locus YLR113W, strain HOG1, hits give low values 0.988 | S. cerevisiae deletion strains, locus YLR221C, strain rsa3, hits give low values 0.984 | S. cerevisiae deletion strains, locus YLR258W, strain gsy2, hits give low values 1.01 | S. cerevisiae deletion strains, locus YLR262C, strain YPT6 (second series), hits give low values 0.999 | S. cerevisiae deletion strains, locus YLR262C, strain YPT6, hits give low values 1.01 | S. cerevisiae deletion strains, locus YLR268W, strain sec22, hits give low values 0.995 | S. cerevisiae deletion strains, locus YLR320W, strain mms22, hits give low values 1.02 | S. cerevisiae deletion strains, locus YLR330W, strain CHS5, hits give low values 1.01 | S. cerevisiae deletion strains, locus YLR342W, strain FKS1 (second series), hits give low values 0.999 | S. cerevisiae deletion strains, locus YLR342W, strain FKS1, hits give low values 1.01 | S. cerevisiae deletion strains, locus YLR357W, strain rsc2, hits give low values 0.97 | S. cerevisiae deletion strains, locus YLR370C, strain arc18, hits give low values 1.04 | S. cerevisiae deletion strains, locus YLR371W, strain rom2, hits give low values 0.99 | S. cerevisiae deletion strains, locus YLR384C, strain iki3, hits give low values 1.01 | S. cerevisiae deletion strains, locus YLR418C, strain cdc73, hits give low values 1.03 | S. cerevisiae deletion strains, locus YML016C, strain PPZ1, hits give low values 1 | S. cerevisiae deletion strains, locus YML032C, strain rad52, hits give low values 1.01 | S. cerevisiae deletion strains, locus YML120C, strain ndi1, hits give low values 1 | S. cerevisiae deletion strains, locus YML124C, strain tub3, hits give low values 0.987 | S. cerevisiae deletion strains, locus YMR058W, strain fet3, hits give low values 0.998 | S. cerevisiae deletion strains, locus YMR078C, strain ctf18, hits give low values 0.99 | S. cerevisiae deletion strains, locus YMR125W, strain sto1, hits give low values 0.987 | S. cerevisiae deletion strains, locus YMR129W, hits give low values 1.02 | S. cerevisiae deletion strains, locus YMR205C, strain PFK2, hits give low values 1 | S. cerevisiae deletion strains, locus YMR223W, strain ubp8, hits give low values 0.993 | S. cerevisiae deletion strains, locus YMR231W, strain pep5, hits give low values 0.996 | S. cerevisiae deletion strains, locus YMR263W, strain SAP30, hits give low values 1 | S. cerevisiae deletion strains, locus YMR307W, strain GAS1, hits give low values 1.09 | S. cerevisiae deletion strains, locus YNL067W, strain RPL9B, hits give low values 1.03 | S. cerevisiae deletion strains, locus YNL071W, strain lat1, hits give low values 0.985 | S. cerevisiae deletion strains, locus YNL153C, strain GIM3, hits give low values 1.04 | S. cerevisiae deletion strains, locus YNL183C, strain NPR1, hits give low values 0.927 | S. cerevisiae deletion strains, locus YNL209W, strain ssb2, hits give low values 1.01 | S. cerevisiae deletion strains, locus YNL233W, strain BNI4, hits give low values 1.04 | S. cerevisiae deletion strains, locus YNL248C, strain rpa49, hits give low values 1.02 | S. cerevisiae deletion strains, locus YNL250W, strain rad50, hits give low values 0.99 | S. cerevisiae deletion strains, locus YNL271C, strain bni1, hits give low values 0.986 | S. cerevisiae deletion strains, locus YNL298W, strain CLA4, hits give low values 0.981 | S. cerevisiae deletion strains, locus YNL307C, strain MCK1, hits give low values 0.993 | S. cerevisiae deletion strains, locus YNL322C, strain KRE1 (second series), hits give low values 1.01 | S. cerevisiae deletion strains, locus YNR049C, strain mso1, hits give low values 1 | S. cerevisiae deletion strains, locus YNR052C, strain pop2, hits give low values 0.978 | S. cerevisiae deletion strains, locus YOL006C, strain TOP1, hits give low values 1.08 | S. cerevisiae deletion strains, locus YOL012C, strain htz1 1.2 | S. cerevisiae deletion strains, locus YOL147C, strain pex11, hits give low values 0.998 | S. cerevisiae deletion strains, locus YOR001W, strain rrp6, hits give low values 0.968 | S. cerevisiae deletion strains, locus YOR061W, strain CKA2, hits give low values 1 | S. cerevisiae deletion strains, locus YOR069W, strain VPS5, hits give low values 0.993 | S. cerevisiae deletion strains, locus YOR070C, strain gyp1, hits give low values 1.02 | S. cerevisiae deletion strains, locus YOR080W, strain dia2, hits give low values 0.996 | S. cerevisiae deletion strains, locus YOR083W, strain WHI5, hits give low values 1.03 | S. cerevisiae deletion strains, locus YOR106W, strain vam3, hits give low values 1.02 | S. cerevisiae deletion strains, locus YOR136W, strain idh2, hits give low values 0.98 | S. cerevisiae deletion strains, locus YOR144C, strain elg1, hits give low values 0.995 | S. cerevisiae deletion strains, locus YOR184W, strain ser1, hits give low values 0.958 | S. cerevisiae deletion strains, locus YOR231W, strain MKK1, hits give low values 1.04 | S. cerevisiae deletion strains, locus YOR265W, strain rbl2, hits give low values 1.01 | S. cerevisiae deletion strains, locus YOR270C, strain vph1, hits give low values 1.04 | S. cerevisiae deletion strains, locus YOR290C, strain snf2, hits give low values 1.07 | S. cerevisiae deletion strains, locus YOR316C, strain cot1, hits give low values 0.983 | S. cerevisiae deletion strains, locus YPL051W, strain arl3, hits give low values 1.04 | S. cerevisiae deletion strains, locus YPL055C, strain LGE1, hits give low values 1.09 | S. cerevisiae deletion strains, locus YPL078C, strain atp4, hits give low values 1.04 | S. cerevisiae deletion strains, locus YPL106C, strain sse1, hits give low values 1.01 | S. cerevisiae deletion strains, locus YPL240C, strain hsp82, hits give low values 1 | S. cerevisiae deletion strains, locus YPL256C, strain CLN2, hits give low values 0.993 | S. cerevisiae deletion strains, locus YPR119W, strain clb2, hits give low values 0.99 | S. cerevisiae deletion strains, locus YPR141C, strain kar3, hits give low values 0.989 | S. cerevisiae deletion strains, locus YPR163C, strain tif3, hits give low values 0.991 | S. cerevisiae deletion strains, locus YPR167C, strain met16, hits give low values 0.984 | S. cerevisiae deletion strains, strain wtn01, hits give low values 0.978 | S. cerevisiae strains, strain wild type, hits give low values 0.997

— PubChem BioAssay AID1159580 (chemical genetic matrix, 2015)
